# Out of some 68,000 compounds screened, about 2,700 (4%) showed an effect of 50% or more. Shown is part of a subset that was picked to be rich in strong results.
# Test system: Plasmodium berghei
# Experiment: Screen against P. berghei liver stage (PbLuc), transformed with Luciferase, at 2uM
# Format: functional, HepG2
# Settings: tested at 2 uM
row,SMILES,INHIBITION
1,CN(C)CC(=O)N1Cc2nc(C(=O)NCc3ccncc3)oc2C1,52.08%
2,Cc1ccccc1[C@@H]1CN(Cc2nc3ncccn3n2)C[C@H]1C(=O)O,-18.59%
3,Cc1ccc(CNC(=O)CN2C=Nc3ccccc3S2(=O)=O)s1,3.86%
4,Cn1cc(CN2CCCC3(COCCN(c4cccnc4)C3)C2)cn1 (stereo unspecified),18.15%
5,NS(=O)(=O)N1CCc2ccc(NC(=O)Cc3ccccc3F)cc21,60.14%
6,CC(C)CN1CCN(S(=O)(=O)c2cn(C)cn2)[C@H]2CS(=O)(=O)C[C@H]21,15.74%
7,O=C(CCNC(=O)c1ccc(Cl)cc1)NCc1nc(C2CC2)no1,60.34%
8,Cc1cc(NCCNc2ccc(C#N)cn2)nc(C)n1,21.81%
9,O=C1CO[C@H]2CN(S(=O)(=O)c3ccccc3)C[C@H]2N1Cc1ccccc1,15.98%
10,CCn1ncc2c1CCCC2NCc1ccc2c(c1)CCO2 (stereo unspecified),-7.81%
11,CCN(C(=O)CSc1ccc(C(F)(F)F)cn1)C1CC1,-69.56%
12,CO[C@@H]1CN(Cc2scnc2C)[C@@H]2CCCO[C@@H]21,34.23%
13,CCOC(=O)N1CCC(NC(C)c2ccccc2-n2cccn2)CC1 (stereo unspecified),52.89%
14,COc1ccc(C(=O)C2CCCN(CCc3ccccc3)C2)c(OC)c1 (stereo unspecified),-18.81%
15,Cc1ccc2nc(C(=O)N3C[C@@H](C(=O)O)[C@H](c4cccnc4)C3)cn2c1,1.52%
16,Cc1nn(C)c(N2CCOCC2)c1CNCc1ccnn1C,8.06%
17,CCOc1c(OC)cc(C=Cc2ncc(C(=O)NC)s2)cc1OC,39.56%
18,COCC(O)CN1CCC(NC(=O)c2ccccc2Cl)CC1 (stereo unspecified),-41.8%
19,Nc1nc(CCNc2ncnc3c2CCN(C(=O)C2CC2)C3)cs1,-26.81%
20,CCS(=O)(=O)N1CCc2nc(N3CCOCC3)nc(N(C)C)c2CC1,21.57%
21,COc1cccc2c1OCC(CNC(=O)Cc1csc(C(C)=O)c1)C2 (stereo unspecified),19.13%
22,CCCN(CC1CC1)S(=O)(=O)c1ccc(NC(C)=O)cc1,-13.12%

row,SMILES,INHIBITION
1,CC(C)CN1CCC2(CC1)C(=O)Nc1ccc(C(=O)N(C)C)cc12,11.28%
2,COc1cccc(-c2noc3c2CN(c2ncnc4c2CCC4)CC3)c1,62.51%
3,O=C(c1cccc(-c2ccc(F)cc2)c1)N1CCCC(O)(CO)CC1 (stereo unspecified),35.7%
4,CC(NC(=O)N1CCC(OCc2ccccc2)CC1)c1nncn1C (stereo unspecified),29.11%
5,Cn1cc(C2CCCN2C(=O)COCCc2ccccc2)cn1 (stereo unspecified),50.76%
6,CCN1CCN(c2ccc(CNC(=O)c3cc(C)on3)cn2)CC1,23.24%
7,COc1cccc(F)c1C(C)NC(=O)NCc1ccnc(C)n1 (stereo unspecified),-38.35%
8,CC(N)C(=O)N1CCC(Oc2cccc(C(F)(F)F)c2)CC1 (stereo unspecified),48.21%
9,COc1cccc(C2(C(=O)NC3CCc4nccn4C3)CCCC2)c1 (stereo unspecified),-5.74%
10,Cc1ccc2oc(SCC(N)=O)nc2n1,-30.1%
11,COCc1nc(C(=O)N2CCCC(n3cccn3)C2)cs1 (stereo unspecified),21.89%
12,CC(C)C(=O)NCc1cccc(N2CCCCC2=O)c1,-8.7%
13,c1cnn(CC2CN(Cc3nc(C4CC4)no3)CCO2)c1 (stereo unspecified),9.41%
14,CC(C)c1csc(C2CCCN(C(=O)Cn3ccccc3=O)C2)n1 (stereo unspecified),54.92%
15,Cc1cn2c(n1)C(CNCC1=Cc3cc(Cl)ccc3OC1)CCC2 (stereo unspecified),9.21%
16,COc1ccc(CNC(=O)N2CCC(Cc3cnn(C)c3)C2)cc1C (stereo unspecified),20.28%
17,Cn1cc(CNc2ccc(F)c(N3CCCS3(=O)=O)c2)cn1,30.06%
18,O=C1CCCN1CCCNCc1cc(O)c2cccc(F)c2n1,53.12%
19,COc1ccc(CN2CCN(CC3CC3)[C@@H]3CS(=O)(=O)C[C@@H]32)cc1O,7.93%
20,O=C1N(Cc2ccc(F)c(F)c2)CCCC12CCN(C1CCCC1)C2 (stereo unspecified),23.18%
21,Cc1cn[nH]c1C1COCCN1C(=O)c1ccc2[nH]nnc2c1 (stereo unspecified),37.33%
22,CCc1nnc(CN(C)Cc2nc(-c3ccccc3Cl)oc2C)o1,15.84%

row,SMILES,INHIBITION
1,CC(C)Nc1ncnc2c1CCN(C(=O)Cc1ccccn1)CC2,14.23%
2,Cc1ccc(CN(Cc2ccccn2)C(=O)[C@H]2CC[C@@H](N)C2)s1,26.74%
3,CNC(=O)CN1CCCC12CCN(C(=O)c1ccoc1)CC2,23.09%
4,COCCN1C(=O)CCC12CCCN(Cc1ccccc1F)C2 (stereo unspecified),7.88%
5,CN1C(=O)c2cccc(NC(=O)c3ccc4c(c3)OCCO4)c2C1=O,27.8%
6,Cc1cc(N(C)C)nc(NC2CCc3nc(C)nn3C2)n1 (stereo unspecified),13.28%
7,C=C(C)COc1cccc(C(=O)N(C)C(C)c2c(C)n[nH]c2C)c1 (stereo unspecified),-10.92%
8,CCNC(=O)[C@@H]1C[C@H](NC(=O)c2cncnc2C)CN1Cc1ccsc1,12.78%
9,Cc1ccc(CN2CC[C@H]3[C@H]2CC(=O)N3c2ccsc2)o1,43.05%
10,CS(=O)(=O)c1ccc(OCCCN2CCc3cncnc3C2)cc1,20.53%
11,CCN(Cc1ccc2c(c1)OCCO2)S(=O)(=O)N(C)C(C)C,63.95%
12,Cc1cc(C(N)=O)nc(C2(C)CCCN2Cc2cnn(C)c2)n1 (stereo unspecified),74.08%
13,Cc1nc2c(C)cccc2cc1C(=O)N1CCC2(CCN(C)CC2)C1,-30.77%
14,Cc1ccc(CN(C)C(C(=O)O)c2ccc3c(c2)OCO3)o1 (stereo unspecified),-39.01%
15,NC(=O)c1cccc2nc([C@H]3CCN(Cc4ccccn4)C3)[nH]c12,50.72%
16,O=c1[nH]c2cc3c(cc2cc1CN1CCCC1c1ccccn1)OCO3 (stereo unspecified),-8.01%
17,Cc1noc(C(C)C)c1C(=O)NCCC(=O)N1CCCCC1,11.57%
18,Fc1ccc(CN2CCCC(c3nccnc3-n3ccnc3)C2)cc1 (stereo unspecified),50.74%
19,CC(C)C1CN(C(=O)Nc2cnn(CC(F)F)c2)CCO1 (stereo unspecified),-5.66%
20,CC(=O)c1cn(CC(=O)NC(C(=O)O)C(C)C)c2ccccc12 (stereo unspecified),-7.53%
21,Cn1nnc2c(N3CC(C(=O)NCc4cccs4)C3)ncnc21,41.71%
22,Cc1ccc(Cn2cc(C)c(N)n2)cc1,-20.05%

row,SMILES,INHIBITION
1,Cc1ccnc(C2CCN(C(=O)CCn3ncc4ccccc43)C2)n1 (stereo unspecified),72.83%
2,CC[C@@H]1N(Cc2ccncc2)CCC[C@]12CCC(=O)N2CCOC,28.86%
3,CN(Cc1ccccc1F)C(=O)CS(=O)(=O)Cc1ccc(Cl)c(Cl)c1,-10.5%
4,COCCN(C)C(=O)Cn1cccc(OC)c1=O,-14.84%
5,CC(C)(C)NS(=O)(=O)c1cc(NC(=O)C2CC2)ccc1F,62.51%
6,C[C@H](NC(=O)C1CCCC1)c1nc2cc(-c3ccc(F)cc3)ncn2n1,39.48%
7,Cc1ccc2c(c1)C(=O)NCC1(CCN(C(=O)c3csc(C)c3)CC1)O2,38.75%
8,CN(C)S(=O)(=O)N1CCC2(CCCN(Cc3ccc(F)cc3)C2=O)C1 (stereo unspecified),-37.84%
9,CCCN1C[C@@H]2CC[C@H]1CN(C(=O)c1ccc(N(C)CCO)cc1)C2,6.73%
10,Clc1ccc(COCC2CCN(Cc3ccccn3)CC2)cc1,-7.16%
11,CCc1ccc(NC(=O)N2C[C@@H]3C[C@H](C(=O)NC4CCC4)[C@H](C2)O3)cc1,25.08%
12,OCCN1CCN(Cc2coc(-c3ccccc3Cl)n2)CC1,58.53%
13,COc1cccc(C(=O)N(C)C(C)c2c(C)n[nH]c2C)c1OC (stereo unspecified),50.63%
14,C=C(C)CN1CCN(Cc2nccn2C)C(C)C1 (stereo unspecified),36.95%
15,O=C(NC[C@H]1OC[C@@H]2CN(Cc3ccco3)CC[C@@H]21)c1cscn1,66.46%
16,O=S(=O)(c1cccs1)N1CCN(Cc2nc(-c3ccco3)cs2)CC1,29.89%
17,C[C@H]1CN(C(=O)c2cscn2)C[C@@]12CCN(c1ccsc1)C2=O,55.8%
18,CC[C@H](C)[C@H](NC(=O)Cc1csc(-c2cccc(Cl)c2)n1)C(=O)O,13.05%
19,CN1CCCC2(CC1)CCN(C(=O)CCc1ccccc1F)CC2,50.59%
20,c1c[nH]c(-c2cn(CCSc3cnn[nH]3)nn2)n1,11.19%
21,CNC(=O)C1(C)CCCN1Cc1cnn(C)c1C (stereo unspecified),18.15%
22,CC(C)(C)C(=O)N1C[C@H](c2ccsc2)[C@H]2CN(C3CCCCC3)CC[C@H]21,25.41%

row,SMILES,INHIBITION
1,Cc1nn2cccnc2c1C(=O)N1CCCC(n2ccnc2)C1 (stereo unspecified),28.51%
2,Cc1noc2ncc(C(=O)N3CCCC3c3ccsc3)cc12 (stereo unspecified),60.09%
3,CC(NC(=O)c1ccc(Cl)cc1)c1nnc(SCC(=O)O)n1C (stereo unspecified),4.37%
4,COCC(=O)NCc1cccc(Br)c1,0.26%
5,CN(Cc1ccncc1)C1COC2(CCN(Cc3ccccn3)CC2)C1 (stereo unspecified),23.59%
6,O=C(c1cnccn1)N1C[C@@H](OCc2cccnc2)[C@H]2OCCC[C@H]21,-39.95%
7,CN(Cc1cccc(F)c1)C(=O)CN1CCCC1CCc1ccccc1 (stereo unspecified),80.56%
8,Cc1nc(C)c(CN2CCOC(Cc3ccccc3Cl)C2)nc1C (stereo unspecified),63.37%
9,C=c1occc1=C1NC(c2cccc(CN3CCOCC3)c2)=NO1,1.42%
10,COc1c(C2CCCN2C(=O)c2cnc[nH]2)c(C)nn1C (stereo unspecified),-7.41%
11,Cc1cc(C(N)=O)nc(C2(C)CCCN2Cc2cnn(C)c2C)n1 (stereo unspecified),40.31%
12,COc1cc(OC)cc(C(=O)N(C)Cc2nnc3ccccn23)c1,34.39%
13,CCn1cnc(NC(=O)NCC2CCS(=O)(=O)CC2)n1,28.85%
14,COCCN1C[C@@H]2[C@@H](OC)CCN(C(=O)Cc3ccccc3)[C@@H]2C1,55.44%
15,CCCN1CCN(C(=O)c2ccn(COc3ccc(F)cc3)n2)CC1,-15.49%
16,CC(O)CN1CCN(C(=O)c2cnn(-c3ccccc3F)c2)CC1 (stereo unspecified),-7.05%
17,Fc1cccc(Nc2nc(N3CCCC3)nc3c2CNCC3)c1,32.67%
18,COc1ccccc1CC(C)(C)C(=O)NCC(=O)Nc1cccnc1,-16.15%

# — ChEMBL document CHEMBL4513216, “Probing the Open Global Health Chemical Diversity Library for Multistage-Active Starting Points for Next-Generation Antimalarials” (ACS Infect Dis, 2020)
